The record followed here is PubChem BioAssay AID1645851 (National Center for Advancing Translational Sciences (NCATS), 2021).

Hit rate of the full screen: of about 140,000 compounds, about 1,200 (0.86%) were called active. What follows is part of a selection rich in actives, with near analogues and random picks from the rest. A number with no mark means an inactive call. No stated cut-off is given here; in the data, active means activity change below about -25%; inactive means the rest.
On the % scale 0 is the no-effect control and ±100 the full control effect.

For this test, the target named is Inositol hexakisphosphate kinase 1 (Homo sapiens) (UniProt Q92551). The test is described as follows: Primary qHTS assay for small molecule inhibitors of Inositol hexaphosphate kinase 1 (IP6K1). Further: series mostly up to about 58 µM. Conditions: ADP-Glo luminescence, 2 h, hits give low values. The gist of the method: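 ADP-Glo luminescence measures ADP made by human IP6K1 during a 2 h RT reaction with ATP/IP6 (mix at 1.3 mM/130 uM); top library doses 57.5 and 19.1 uM final.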
Inositol hexakisphosphate kinase 1 (Homo sapiens), sequence (Q92551 whole entry, looked up): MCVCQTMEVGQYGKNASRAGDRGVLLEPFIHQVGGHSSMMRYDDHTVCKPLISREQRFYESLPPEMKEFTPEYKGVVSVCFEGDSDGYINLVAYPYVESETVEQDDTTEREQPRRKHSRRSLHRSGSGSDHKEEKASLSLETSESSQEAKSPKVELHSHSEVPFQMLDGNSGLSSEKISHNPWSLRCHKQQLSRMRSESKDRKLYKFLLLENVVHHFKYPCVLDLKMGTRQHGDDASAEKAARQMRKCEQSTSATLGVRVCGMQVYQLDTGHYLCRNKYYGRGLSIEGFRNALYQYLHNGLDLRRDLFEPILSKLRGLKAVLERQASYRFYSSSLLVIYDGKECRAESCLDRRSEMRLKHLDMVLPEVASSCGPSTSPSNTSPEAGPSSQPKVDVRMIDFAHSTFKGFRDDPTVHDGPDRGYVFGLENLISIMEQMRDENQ
For orientation: qHTS replaces the single test concentration by a dilution series.
In the case of `O=C(NCc1ccco1)C1c2ccccc2C(=O)N(C2CCCC2)C12CCCCC2` (stereo not given), the activity change is -8.07%. `O=C(Nc1cccnc1)[C@@H]1C[C@@H](c2ccc(F)cc2)N([S+](=O)([O-])c2ccccc2)C1`: the activity change is 19.9%. Regarding `CSc1ccc(-c2ccc(C=O)cc2)cc1`, the activity change is -28.5% (active).

`O=c1ncn(Cc2ccccc2)c2ccc(-c3ccoc3)nc12`: the activity change is -29% (active). On to `Cc1ccccc1N1CCCN(Cc2nc(-c3ccccn3)no2)CC1`, for which the activity change is -0.56%. Under `COc1ccccc1N1CCN(S(=O)(=O)CCNC(=O)COc2ccc(F)cc2)CC1` stands -44.5% (active); under `Cc1ccc2c(c1)N(CC(=O)NCCc1ccc(Cl)cc1)C(=O)c1cccnc1O2`, -4.44%; under `Cc1ccc(Cl)cc1NC(=O)CN1C(=O)NC(c2ccc(Cl)cc2)C2=C1COC2=O` (stereo not given), -3.73%. Consider `O=c1cc(-c2ccccn2)oc2c(-c3ccccc3F)nccc12`, for which the activity change is -14.4%. In the case of `O=C1CCC2(C(=O)NCCCN3CCCC3)CCC=C2N1C1CCCC1` (stereo not given), the activity change was 9.28%. Take `O=C(c1ccccc1Cl)N1CCN(C(=O)c2nc3cccnc3n(Cc3ccccc3)c2=O)CC1`: the activity change is -2.58%. Take `O=C(Nc1ccc(F)cc1)c1nc2cccnc2n(Cc2ccccc2)c1=O`: the activity change is 14.3%. As for `CCc1ccc(NC(=O)c2cc(S(=O)(=O)NC3CCCCCC3)ccc2F)cc1`, the activity change is -6.25%. As to `Cc1ccc(-c2ccc3nnc(CNC(=O)c4ccccn4)n3n2)cc1`, the activity change was -2.05%. `O=c1c2ccccc2n(Cc2cccc(Cl)c2)c(=O)n1Cc1ccccc1`: the activity change is -26% (active). Under `COc1ccc(-c2nn(CC(=O)NC3CCCC3)c3c2cnc2ccc(F)cc23)cc1` stands 19.4%; under `Cc1ccncc1C(=O)N1CCC(Cn2c(C)cnc2-c2cccnc2)CC1`, 7.69%. As to `CCOC(=O)c1cc2c(=O)n3ccccc3nc2n(CC2CCCO2)c1=NC(=O)c1ccc(C(C)(C)C)cc1` (stereo not given), the activity change was -2.99%.

Consider `O=c1cc(-c2cccnc2)oc2c(-c3ccccc3O)nccc12`, for which the activity change was -32.5% (active). Under `COc1ccc(N2CC(c3noc(-c4cc(OC)c(OC)c(OC)c4)n3)CC2=O)cc1` (stereo not given) stands 12.4%. As to `CN1CC(=O)N(C2CCC2)Cc2c(NCC(C)(C)C)ncnc21`, the activity change was 15.1%. For the compound `O=C(NC1CCN(c2nccc(Nc3ccccc3Cl)n2)CC1)c1ccccn1`, the activity change is 0.678%.

Take `Cc1cc(C(=O)N2CCC3(CCCNC3=O)C2)ccc1N1CCOCC1` (stereo not given): the activity change was 11%. Then `Cc1noc2c(-c3cccc(CO)c3)cc(-c3ccccc3)nc12`, with -16.9%; and `CCC(=O)Nc1cccc(-c2nc3cc(C)ccc3o2)c1`, with -27.3% (active). Take `COc1ccc(OC2CN(CC3CCCCC3)C2)cc1`: the activity change is -18%. Consider `COc1ccc(OCC2CN(Cc3cccc(F)c3)[S+](=O)([O-])c3cccnc3O2)cc1` (stereo not given), for which the activity change was 0.413%. For the compound `Cc1ccc(-c2cc(C(=O)Oc3ccccc3Cl)no2)cc1C`, the activity change was -29.7% (active). In the case of `Cc1n[nH]c(C)c1CNC(=O)C1Cn2cccc2C(=O)N1Cc1ccccc1` (stereo not given), the activity change was -3.14%. As to `CCCC(C)N1CC2(CCN(C(=O)c3csc(C(C)C)n3)CC2)OC1=O` (stereo not given), the activity change is 4.73%. Consider `O=C(NCc1ccc(F)cc1)C1CCN(c2nccc(Nc3ccccc3F)n2)CC1`, for which the activity change is 18.1%. Regarding `Cc1ccc(NC(=O)c2nc(S(=O)(=O)Cc3cccc(C)c3)ncc2Cl)cc1`, the activity change is -17.5%. For `CC(=O)Nc1cccc(C(=O)N2CCCN(c3cc(-c4ccc(Br)cc4)[nH]n3)CC2)c1`, the activity change was -10.1%. On to `CCOC(=O)c1ccc(NC(=O)c2nc(SCc3ccc(F)cc3)ncc2Cl)cc1`, for which the activity change is -10%.

Consider `COc1ccc(Nc2cnc3ccc(-c4ccc(OC)nc4)nn23)cc1`, for which the activity change was -13.5%. Take `CCOC(=O)[C@@H]1[C@@H](O)C(=O)N(Cc2ccccc2)C12CCN(C(=O)c1cc3ccccc3s1)CC2`: the activity change is 14.8%.

As for `Cc1cc(N2CCC3(CC2)CC(c2ccccc2)C(=O)N3C)ncn1` (stereo not given), the activity change was 10.4%. Then `Cc1cn2nc(C(=O)Nc3cc(F)cc(F)c3)cc2c(N(C)Cc2ccccc2)n1`, with -5.8%. In the case of `CC(C)NC(=O)N1CCN(c2ccc3nnc(C4CC4)n3n2)CC1`, the activity change was 5.65%. Under `CCN(Cc1ccccc1)C(=O)CCc1ccc2c(c1)CN(C(=O)NC(C)C)CCO2` stands -13.8%; under `COc1ccc(-c2onc(C)c2C)cc1S(=O)(=O)NCCc1ccccc1`, 17.3%. Then `COc1ccc(Nc2ccnc(N3CCCC(C(=O)NCc4ccc(C(F)(F)F)cc4)C3)n2)cc1` (stereo not given), with -7.37%; and `CCOC(=O)c1ccc(NC(=O)CCS(=O)(=O)c2ccc(C)cc2)cc1`, with -30% (active); and `O=C1CCN(C(=O)[C@H](Cc2ccccc2)NC(=O)NC2CCCCC2)CCCOCCN1`, with 9.58%. Take `COc1cccc(CN2CCOC[C@H](Oc3ccccc3)C2)c1`: the activity change is 7.17%. With `COCCO[C@H]1C(=O)N(C2CCN(C(=O)c3ccsc3)CC2)[C@H]1c1ccncc1`, the activity change is 6.99%. With `O=C(c1ccccc1)N1CCNc2cnc(Nc3cccc(C(F)(F)F)c3)nc2C1`, the activity change is 4.76%.

`Cc1oc(C(O)c2ccccc2)nc1C(=O)Nc1ccc2c(c1)CC(=O)N2` (stereo not given): the activity change was 9.78%.

`CC(C)(C)OC(=O)N1CCC(c2c(C(=O)N3CCc4ccccc4C3)cnn2-c2ccc(F)cc2)CC1`: the activity change was -28.8% (active). Turning to `CCCS(=O)(=O)N1CCC(N2CC(OCCOC)C23CCCCC3)CC1` (stereo not given), the activity change is -5.2%. Then `CCn1c2ccccc2c2cc(CN3CCN(Cc4cccc(Cl)c4)CC3)ccc21`, with -4.05%. Turning to `Cc1cccc(N2CCN(c3ccc(C(=O)O)cc3NC(=O)c3ccccc3F)CC2C)c1` (stereo not given), the activity change was -32.2% (active). As for `CC1=C(C(=O)Nc2ccccc2Cl)C(c2cccs2)n2ncnc2N1` (stereo not given), the activity change is -26.4% (active). For `C#C[C@]1(O)CC[C@H]2[C@@H]3CCC4=CC(=O)CC[C@@H]4[C@H]3CC[C@@]21CC`, the activity change was 3.56%. Turning to `O=C(NCc1ccc2c(c1)OCO2)C1CCCN(Cc2cccc(-c3cccs3)c2)C1` (stereo not given), the activity change is -3.87%.
